Assay in all cases: NCI-60 one-dose screen, 48 h (100 = growth as untreated, 0 = no growth, -100 = all killed)
For test [1], the system named is SK-MEL-2 melanoma. The conditions noted are these: 10 µM unless noted.
Test [2] has as its system EKVX NSCLC. To be noted: 10 µM unless noted.
In test [3] the test system is SN12C renal. To be noted: 10 µM unless noted.
Test [4] deals with UO-31 renal. The conditions noted are these: 10 µM unless noted.
The subject of test [5] is TK-10 renal. To be noted: 10 µM unless noted.
Test [6] has as its system CAKI-1 renal. To be noted: 10 µM unless noted.
For test [7], the system named is A498 renal. To be noted: 10 µM unless noted.
For test [8], the system named is CCRF-CEM leukemia. The conditions noted are these: 10 µM unless noted.
The test system of test [9] is MOLT-4 leukemia. To be noted: 10 µM unless noted.
Test [10] has as its system SR leukemia. The conditions noted are these: 10 µM unless noted.
In test [11] the test system is RPMI-8226 leukemia. To be noted: 10 µM unless noted.
The subject of test [12] is OVCAR-8 ovarian. The conditions noted are these: 10 µM unless noted.
Test [13] has as its system OVCAR-5 ovarian. The conditions noted are these: 10 µM unless noted.
Test [14] concerns OVCAR-4 ovarian. To be noted: 10 µM.
Test [15] has as its system SK-OV-3 ovarian. To be noted: 10 µM unless noted.
The subject of test [16] is IGROV1 ovarian. The conditions noted are these: 10 µM unless noted.
Test [17] relates to OVCAR-3 ovarian. The conditions noted are these: 10 µM unless noted.
Test [18] concerns HS 578T breast. The conditions noted are these: 10 µM unless noted.
For test [19], the system named is NCI/ADR-RES ovarian. To be noted: 10 µM unless noted.

About 83,000 compounds went through this panel and 20% of them were active in at least one assay; those are over-represented in the sample as a whole.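 Cell lines were cultured in 96-well plates, exposed to a single compound concentration, and assessed for percent growth 48 hours later.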 A number with no mark means an inactive call. Activity calls are given as the source filed them. How the source made its calls: active means growth percent below 10; inactive means the rest.

For the compound `CCOC(=O)c1sc2nc(-c3cc(OC)c(OC)c(OC)c3)nc(N3CCOCC3)c2c1C`, the growth in test [1] is 28.1%; in test [2], 39.5%; in test [3] it was 36%; in test [4], 22.4%; in [5] it was 48.3%; in test [6] it was 31.6%. Further, the growth was -0.941% (active) in test [7]; 17.1% in test [8]; 17.1% in test [9]; 41.8% in [10]; 9.94% (active) in test [11]; 44.1% in test [12]. For the same compound, the growth in test [13] is 74%; in test [14] it was 19.7%; in test [15] it was 56.1%; in test [16] it was 50.5%; in test [17], 15.5%.

Regarding `O=C1Nc2ccccc2/C1=C/C(=O)c1ccc(N2CCCC2)cc1`, the growth is 58.7% in test [1]; 76.1% in test [2]; 15.6% in [3]; 47.1% in test [4]; 42.8% in test [5]; 18.1% in [6]. Also, the growth is 65.8% in test [7]; 10.4% in test [8]; 3.55% (active) in [9]; 15.2% in [10]; 15.8% in [11]; -12.7% (active) in test [12]. In addition, the growth was 75.6% in [13]; 70.9% in test [15]; 15.9% in [16]; -17.6% (active) in test [17]; 12.3% in test [18]; -23.8% (active) in test [19].

`CCN(CC)CCCCCCNc1cccc2cc(Br)cnc12`: the growth in [1] is 21.7%; in test [2], 93.1%; in test [3], 104%; in test [4], 61%; in test [5], 58.7%; in [6], 62.3%. Besides, the growth in test [7] was 86.3%; in test [8], 57%; in test [9] it was 9.09% (active); in [10] it was 28.4%; in test [11] it was 68%; in test [12], 80.2%. Besides, the growth was 117% in test [13]; 87.5% in test [14]; 111% in test [15]; 60% in [16]; 84.2% in [17]; 79.9% in test [19].

Consider `Cc1ccc(-c2cc(O)c(-c3ccc(C)cc3C)cc2O)c(C)c1`, for which the growth in test [1] is 91.8%; in [2], 56.6%; in test [3], 68.9%; in test [4] it was 64.5%; in test [5] it was 79.1%; in test [6], 39.7%. Further, the growth in test [7] is 94.3%; in test [8], 39.5%; in test [9] it was 31.7%; in test [10], 7.1% (active); in test [11] it was 37.2%; in test [12] it was 47.7%. Moreover, the growth in test [13] is 96.9%; in test [14] it was 41.2%; in [15], 82.7%; in [16], 86.9%; in test [17], 67.8%; in test [18], 87.9%. Further, the growth in [19] was 52.2%.

In the case of `Brc1ccc(-c2nnc3c4[nH]ccc4ncn23)cc1`, the growth is 92.2% in test [1]; 77.5% in test [2]; 90.5% in test [3]; 58.6% in [4]; 89.4% in test [5]; 87.3% in test [6]. Besides, the growth in [7] was 70.6%; in [8] it was 97.3%; in test [9], 77.2%; in [10], 82.1%; in [11] it was 84.4%; in test [12], 95.3%. Besides, the growth in test [13] was 113%; in [14], 91.1%; in test [15], 93.2%; in [16], 69.6%; in test [17], 85.7%; in test [18], 93.6%.

For the compound `CCn1cc(-c2[nH]c(=S)ncc2-c2ccc(Cl)cc2)c(-c2ccc(Br)cc2)n1`, the growth in test [1] was 72%; in [2], 85.7%; in [3], 85.1%; in test [4], 89.4%; in test [5], 109%; in test [6], 98.5%. In addition, the growth was 106% in test [7]; 97.8% in test [8]; 97.2% in test [9]; 93.1% in test [10]; 77.6% in [11]; 86.9% in [12]. Besides, the growth in test [13] is 90.5%; in test [14], 94.2%; in [16] it was 81.5%; in [17] it was 97.4%; in test [18], 108%; in test [19] it was 82.5%.

Take `COc1ccc(-c2nc3ccccn3c2/C=C/C(=O)c2cc(OC)c(OC)c(OC)c2)cc1OC`: the growth in test [1] was -28.5% (active); in test [2] it was 28.5%; in test [3], 31%; in [4], 17%; in test [5], 43%; in test [6] it was 8.16% (active). Besides, the growth in test [7] was -14.1% (active); in test [8], 16.4%; in [9] it was 25.5%; in [10], 27%; in test [11], -26% (active); in test [12], 14.1%. For the same compound, the growth in [13] was 24.5%; in test [14] it was 17.8%; in test [15], 6.61% (active); in [17], 9.08% (active); in [18] it was 6.05% (active); in test [19], -4.39% (active).

As to `C#C[C@]1(O)CC[C@H]2[C@@H]3CC=C4c5nc(N)sc5CC[C@]4(C)[C@H]3CC[C@@]21C`, the growth is 58.8% in test [1]; 53.7% in test [2]; 82.2% in [3]; 90.4% in [4]; 80.4% in [5]; 54.9% in test [6]. Moreover, the growth in [7] was 36.4%; in [8] it was 77.7%; in test [9], 36.9%; in test [10], 23.6%; in test [11] it was -7.97% (active); in [12], 85.3%. Besides, the growth in test [13] was 88.5%; in test [14], 63.4%; in test [16], 71.8%; in [17], 47.2%; in [18], 6.1% (active); in [19], 62.1%.

Source of the values: PubChem BioAssay (NCI).
